Legend:
Details in all cases: concentration: 10 µM; 24 h
HCC1569 [1] = assay: cell number relative to DMSO (% of DMSO); higher = more cells (less growth inhibition / toxicity)
Method in brief: (§1)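 In 384-well plates holding 800 HCC1569 or TDF cells per well in RPMI with 10% FBS, compounds were tested at 10 µM for 24 h at 37 °C in triplicate. Fixation used 3.7% formaldehyde. Staining used a rabbit anti-H1.0 antibody with an AlexaFluor 647 secondary, plus DAPI. Each value, H1.0 nuclear intensity or cell number, is a median of replicates shown as percent of the plate control, and HCC1569 values were smoothed for positional effects.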

TDF [2] = assay: as above
Method in brief: as §1

TDF [3] = assay: H1.0 immunofluorescence intensity relative to DMSO (% of DMSO); higher = stronger H1.0 induction, active = 120 or more
Method in brief: as §1

HCC1569 [4] = assay: H1.0 immunofluorescence intensity relative to DMSO (% of DMSO); higher = stronger H1.0 induction, active = 140 or more
Method in brief: as §1
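Wherever H1.0 immunofluorescence intensity relative to DMSO is given: TDF is a line of transformed human dermal fibroblasts of mesenchymal origin.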
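Wherever cell number relative to DMSO is given: TDF denotes transformed human dermal fibroblasts of mesenchymal origin.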

Compound | cell number (HCC1569 [1]) | cell number (TDF [2]) | H1.0 immunofluorescence intensity (TDF [3]) | H1.0 immunofluorescence intensity (HCC1569 [4])
CCCCCCCCCCCC=CCCCCC(=O)O [6(Z)-Octadecenoic acid] | 100 | 99.9 | 101 (inactive) | 97.5 (inactive)
COc1ccc(-c2coc3cc(O)cc(O)c3c2=O)cc1 [Biochanin A] | 106 | 97.4 | 93.9 (inactive) | 90.6 (inactive)
CC(=O)NCCc1ccc(O)c(O)c1 [N-Acetyldopamine monohydrate] | 101 | 111 | 96.7 (inactive) | 91.4 (inactive)
S=C([S-])OC1CC2CC1C1CCCC21.[K+] [D-609 potassium] | 100 | 104 | 95.2 (inactive) | 102 (inactive)
O=C(O)Cc1sc(-c2ccccc2)nc1-c1ccc(Cl)cc1 [Fentiazac] | 91.8 | 107 | 89.6 (inactive) | 116 (inactive)
O=C(O)CNC(=O)C(=O)O [2-(carboxymethylamino)-2-oxoacetic acid] | 103 | 92.4 | 93.7 (inactive) | 83.7 (inactive)
COc1ccccc1NC(=O)Nc1nc(-c2cccnc2)nc2ccccc12 | 97.6 | 102 | 95.1 (inactive) | 104 (inactive)
CC(C=CC1=C(C)CCCC1(C)C)=CC=CC(C)=CC(=O)Nc1ccc(O)cc1 [Fenretinide] | 51.1 | 106 | 97.8 (inactive) | 181 (active)
COc1c2occc2c(OC)c2c(=O)cc(C)oc12 [Khellin] | 101 | 76.6 | 111 (inactive) | 100 (inactive)
Cc1nc2ccccn2c(=O)c1CCN1CCC(C(=O)c2ccc(F)cc2)CC1 [Pirenperone] | 99.5 | 100 | 96.5 (inactive) | 103 (inactive)
CNCC(O)c1ccc(O)c(O)c1.O=C(O)C(O)C(O)C(=O)O [L-(+)-Epinephrine tartrate] | 104 | 97 | 93.2 (inactive) | 106 (inactive)

— the supplement of paper PMC7156485
